The target of assay [1] is Catechol O-methyltransferase (Homo sapiens) (UniProt P21964). In words: Confirmatory Screen for Target Class Profiling of Small Molecule Inhibitors of Methyltransferases (AID 1745852). As to activity change, negative = inhibition: % is scaled to controls: 0 for no effect and ±100 for the full control effect. The conditions noted are these: MTase-Glo luminescence, SAH detection, recombinant enzyme; measured here: COMT max response; stronger effect = lower value.
Assay [2] concerns the target Guanidinoacetate N-methyltransferase (Homo sapiens) (UniProt Q14353). The assay is described as above. As to conditions: MTase-Glo luminescence, SAH detection, recombinant enzyme; activity change, negative = inhibition: at 57.3 µM (top of the series) unless noted.
Assay [3] addresses Nicotinamide N-methyltransferase (Homo sapiens) (UniProt P40261). The description is as above. The conditions noted are these: MTase-Glo luminescence, SAH detection, recombinant enzyme; measured here: NNMT max response; stronger effect = lower value.
The target in assay [4] is Phenylethanolamine N-methyltransferase (Homo sapiens) (UniProt P11086). Described as above. As to conditions: MTase-Glo luminescence, SAH detection, recombinant enzyme; measured here: PNMT max response; stronger effect = lower value.
Assay [5] deals with Glutathione peroxidase 1 (Homo sapiens) (UniProt P07203). In words: Primary qHTS Assay for Inhibitors of Recombinant Selenoprotein Glutathione Peroxidase 1 (GPX1) (AID 1845191). Also: nearly all actives have a fitted effect of over 65% in size. As to activity, negative = inhibition: % is scaled to controls: 0 for no effect and ±100 for the full control effect. The conditions noted are these: recombinant GPX1, GR-coupled NADPH fluorescence, 15 min; series mostly up to 48.8 µM. The essentials:
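NADPH consumption tracked by fluorescence at 340/450 nm between t=0 and t=15 min, room temperature. Final mix: 10 nM GPX1, 100 nM glutathione reductase, 1 mM GSH, 0.5 mM NADPH, 0.5 mM cumene hydroperoxide, 0.01% BSA; 30 min compound–enzyme preincubation.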

Assay [6] addresses Phospholipid hydroperoxide glutathione peroxidase GPX4 (Homo sapiens) (UniProt P36969). In words: Primary qHTS Assay for Inhibitors of Recombinant Selenoprotein Glutathione Peroxidase 4 (GPX4) (AID 1845192). Also: nearly all actives have a fitted effect of over 65% in size. As to activity change, negative = inhibition: % is scaled to controls: 0 for no effect and ±100 for the full control effect. The conditions noted are these: recombinant GPX4, GR-coupled NADPH fluorescence, 15 min; series mostly up to 50 µM. The essentials: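 NADPH consumption followed by fluorescence at 340/450 nm, t=0 and after 15 min at room temperature. Reaction started with cumene hydroperoxide (0.5 mM final) after 30 min compound–GPX4 preincubation; final 200 nM GPX4, 100 nM GR, 1 mM GSH, 0.5 mM NADPH.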

In assay [7] the target is Luciferin 4-monooxygenase (Photinus pyralis) (UniProt P08659). In words: Primary firefly luciferase (FLuc) qHTS assay for identification of artifact compounds. (AID 1845220). Also: nearly all actives have a fitted effect of over 60% in size.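 As to activity change, negative = inhibition: plate controls were DMSO vehicle for no effect and no enzyme for full effect.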 The conditions noted are these: purified firefly luciferase, luminescence, 5 min; series mostly up to 54.1 µM. The essentials: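 Compounds sat 15 min at room temperature with 10 uM luciferin and 10 uM ATP (pH 7.6 Tris acetate). Firefly luciferase (10 nM final) was then added, and luminescence was read 5 min later. Data normalized to no-enzyme and DMSO controls were Hill-fitted.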

Assay [8] in a line: Primary fluorescence-based thiol-reactive (MSTI) qHTS assay for identification of artifact compounds. (AID 1845221).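 Also: thiol-reactive compounds lower the probe fluorescence signal; nearly all actives have a fitted effect of over 65% in size.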 As to conditions: MSTI thiol-reactivity probe, 1 h; series mostly up to 53.8 µM. A digest of the protocol: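 qHTS titration of compound; 4 uM MSTI, PBS pH 7.4, 2% DMSO; 1 h RT, dark; fluorescence 525/598 nm; normalized to Acetyl-MSTI and MSTI; 4-parameter Hill fit.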

Assay [9] deals with Nanoluciferase (engineered Oplophorus gracilirostris luciferase). In words: Primary Nanoluciferase (NLuc) qHTS assay for identification of artifact compounds. (AID 1845222).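 Also: 0% = DMSO and -100% = no enzyme.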 As to conditions: NLuc-conditioned medium, Nano-Glo luminescence, 5 min; series mostly up to 54.1 µM. A digest of the protocol: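 Luminescence from secreted NLuc (filtered, 1:55-diluted S16 cell medium) read 5 min after Nano-Glo substrate; compounds preincubated 15 min, RT. Hill fits of inhibition normalized to DMSO and no-enzyme.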

Assay [10] in a line: Primary redox qHTS assay for identification of artifact compounds. (AID 1845223). As to conditions: Amplex Red/HRP redox cycling with DTT, fluorescence; series mostly up to 53.8 µM. The essentials:
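Redox-cycling detection via DTT (250 uM final) oxidation coupled to Amplex Red (25 uM)/HRP (250 mU/mL) in HBSS. 15 min preincubation plus 30 min after DTT, room temperature. Ex/Em 525/598 nm; 4-parameter Hill fit against DMSO and 10 uM DA3003.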

Assay [11] in a line: Quantitative High-Throughput drug screen in 47 multiple myeloma cell lines against the NCATS MIPE library collection: FR4_PLB cell viability assay (AID 1918924; also: nearly all actives have a fitted effect of over 35% in size; also: potency is read from the fitted curve at half-maximal effect). As to conditions: FR4_PLB myeloma cells viability, CellTiter-Glo ATP, 48 h; series mostly up to 45.8 µM. A digest of the protocol: (§1)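 Myeloma cells (500 per well) were exposed to MIPE 4.0 compounds by pin transfer and incubated 48 hours at 37C, 5% CO2. Viability was read as ATP by CellTiter-Glo luminescence, normalised to DMSO (100%) and media-only (0%) wells.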

A short description of assay [12]: Quantitative High-Throughput drug screen in 47 multiple myeloma cell lines against the NCATS MIPE library collection: Delta47_JCRB cell viability assay (AID 1918925; also: potency is read from the fitted curve at half-maximal effect; nearly all actives have a fitted effect of over 45% in size). As to conditions: Delta47 myeloma viability, CellTiter-Glo ATP, 48 h; series mostly up to 45.8 µM. A digest of the protocol: (§2)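 Steps: seed 500 cells per well; pin-transfer MIPE 4.0 library; incubate 48 h at 37C, 5% CO2, humidified; add CellTiter-Glo, 5 min room temperature; read luminescence.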

Assay [13] can be described thus: Quantitative High-Throughput drug screen in 47 multiple myeloma cell lines against the NCATS MIPE library collection: EJM_DSMZ cell viability assay (AID 1918926; also: potency is read from the fitted curve at half-maximal effect; nearly all actives have a fitted effect of over 30% in size). As to conditions: EJM myeloma cell viability, CellTiter-Glo ATP, 48 h; series mostly up to 45.8 µM. The essentials:
as §2

Assay [14] is described as follows: Quantitative High-Throughput drug screen in 47 multiple myeloma cell lines against the NCATS MIPE library collection: AMO1_DSMZ cell viability assay (AID 1918927; also: nearly all actives have a fitted effect of over 30% in size; also: potency is read from the fitted curve at half-maximal effect). As to conditions: AMO1 myeloma cells viability, CellTiter-Glo ATP luminescence, 48 h; series mostly up to 45.8 µM. A digest of the protocol:
as §2

Assay [15] can be described thus: Quantitative High-Throughput drug screen in 47 multiple myeloma cell lines against the NCATS MIPE library collection: ARP1_JJKsccF8 cell viability assay (AID 1918928; also: potency is read from the fitted curve at half-maximal effect; nearly all actives have a fitted effect of over 40% in size). The conditions noted are these: ARP1 myeloma cells viability, CellTiter-Glo ATP, 48 h; series mostly up to 45.8 µM. The essentials:
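CellTiter-Glo luminescence after 48 h exposure gives viability, scaled between DMSO-only (100%) and media-only (0%) controls. Library compounds are pinned onto 500 myeloma cells per well, incubated at 37C with 5% CO2.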

Assay [16] can be described thus: Quantitative High-Throughput drug screen in 47 multiple myeloma cell lines against the NCATS MIPE library collection: ARD_JJKsccE7 cell viability assay (AID 1918929; also: potency is read from the fitted curve at half-maximal effect). As to conditions: ARD myeloma cell line viability, CellTiter-Glo, 48 h; series mostly up to 45.8 µM. A digest of the protocol:
as §2

The target of assay [17] is Metallo-beta-lactamase type 2 (Klebsiella pneumoniae) (UniProt C7C422). In words: qHTS to identify inhibitors of the New Delhi Metallo-beta-lactamase (NDM): assay validation screen against the NCATS LOPAC Collection (AID 1794843). Also: % is scaled to controls: 0 for no effect and ±100 for the full control effect. The conditions noted are these: NDM-1 enzyme, nitrocefin hydrolysis, absorbance 485 nm; series mostly up to 38.4 µM. The essentials:
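Absorbance at 485 nm from nitrocefin turnover (50 uM solution added), read at plateau, gives the read-out. Compounds in DMSO were incubated first with 2 nM final NDM-1 in pH 7.0 HEPES buffer containing 1 uM ZnSO4 and 0.01% Tween20.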

Assay [18] is described as follows: Quantitative High-Throughput drug screen in 47 multiple myeloma cell lines against the NCATS MIPE library collection: Karpas620_DSMZ cell viability assay (AID 1918959). Also: nearly all actives have a fitted effect of over 30% in size. Also: potency is read from the fitted curve at half-maximal effect. As to conditions: Karpas620 myeloma viability, CellTiter-Glo ATP luminescence, 48 h; series mostly up to 45.8 µM. The essentials: as §1
A short description of assay [19]: NCATS anti-infectives library activity on HEK293 viability as a counter-qHTS vs the C. elegans viability qHTS (AID 1745854). Also: potency is read from the fitted curve at half-maximal effect. The conditions noted are these: HEK293 viability counter-screen; series mostly up to 41.8 µM. A digest of the protocol:
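Cytotoxicity counter-screen to a worm viability qHTS: CellTiter-Glo luminescence read 10 min after reagent addition. Compounds (final up to 41.7 uM, a 1:5 dilution series) incubated 24 hr at 37C with 1,500 HEK293 cells per well; digitonin control.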

“And” between values parts separate entries of the source, which are not always exact repeats. Identical values can stand only once. Records with an inconclusive call do not appear. The source made the active and inactive calls. Calls follow the shape of the dose curve; as a rule, active = well fitted curve in the direction sought with a large enough effect; inconclusive = small, poorly fitted or top-dose-only effect, or another doubt; inactive = no such curve, though single readings can be large; an effect the other way counts as inactive or inconclusive.

Glutathione peroxidase 1 (Homo sapiens), sequence (P07203 whole entry, looked up): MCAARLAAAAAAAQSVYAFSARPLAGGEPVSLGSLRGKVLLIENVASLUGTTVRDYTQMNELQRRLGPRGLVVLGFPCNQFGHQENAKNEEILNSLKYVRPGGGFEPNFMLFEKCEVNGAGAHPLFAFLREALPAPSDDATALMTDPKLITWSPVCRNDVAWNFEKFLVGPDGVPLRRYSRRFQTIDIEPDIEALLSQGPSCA
Phospholipid hydroperoxide glutathione peroxidase GPX4 (Homo sapiens), sequence (P36969 whole entry, looked up): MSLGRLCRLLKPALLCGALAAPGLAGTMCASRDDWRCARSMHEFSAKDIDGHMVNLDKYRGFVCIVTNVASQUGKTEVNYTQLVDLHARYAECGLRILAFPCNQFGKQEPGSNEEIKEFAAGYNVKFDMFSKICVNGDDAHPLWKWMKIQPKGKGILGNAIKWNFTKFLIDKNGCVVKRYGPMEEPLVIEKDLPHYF
Metallo-beta-lactamase type 2 (Klebsiella pneumoniae), sequence (C7C422 whole entry, looked up): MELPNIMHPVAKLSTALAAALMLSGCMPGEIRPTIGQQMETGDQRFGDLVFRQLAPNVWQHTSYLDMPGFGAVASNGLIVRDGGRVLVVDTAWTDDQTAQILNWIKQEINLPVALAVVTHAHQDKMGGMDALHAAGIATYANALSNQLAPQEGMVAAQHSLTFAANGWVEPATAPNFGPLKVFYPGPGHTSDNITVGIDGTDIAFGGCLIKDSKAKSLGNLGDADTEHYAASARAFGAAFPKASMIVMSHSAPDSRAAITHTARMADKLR
Catechol O-methyltransferase (Homo sapiens), sequence (P21964 whole entry, looked up): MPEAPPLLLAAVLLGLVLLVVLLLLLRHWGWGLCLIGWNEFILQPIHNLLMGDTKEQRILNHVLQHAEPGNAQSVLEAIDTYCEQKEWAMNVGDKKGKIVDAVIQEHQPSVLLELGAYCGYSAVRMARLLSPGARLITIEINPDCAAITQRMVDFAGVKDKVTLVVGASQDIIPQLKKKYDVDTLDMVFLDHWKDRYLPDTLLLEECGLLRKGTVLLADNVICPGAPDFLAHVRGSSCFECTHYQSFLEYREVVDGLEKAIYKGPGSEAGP
Nicotinamide N-methyltransferase (Homo sapiens), sequence (P40261 whole entry, looked up): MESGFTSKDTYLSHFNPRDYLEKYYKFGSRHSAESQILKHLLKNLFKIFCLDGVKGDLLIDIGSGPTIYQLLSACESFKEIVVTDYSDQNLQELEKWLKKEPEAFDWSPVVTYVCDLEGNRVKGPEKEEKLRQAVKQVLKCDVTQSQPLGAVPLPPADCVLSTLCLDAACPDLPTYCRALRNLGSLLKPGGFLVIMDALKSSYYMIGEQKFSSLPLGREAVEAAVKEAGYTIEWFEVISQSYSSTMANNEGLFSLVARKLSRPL
Phenylethanolamine N-methyltransferase (Homo sapiens), sequence (P11086 whole entry, looked up): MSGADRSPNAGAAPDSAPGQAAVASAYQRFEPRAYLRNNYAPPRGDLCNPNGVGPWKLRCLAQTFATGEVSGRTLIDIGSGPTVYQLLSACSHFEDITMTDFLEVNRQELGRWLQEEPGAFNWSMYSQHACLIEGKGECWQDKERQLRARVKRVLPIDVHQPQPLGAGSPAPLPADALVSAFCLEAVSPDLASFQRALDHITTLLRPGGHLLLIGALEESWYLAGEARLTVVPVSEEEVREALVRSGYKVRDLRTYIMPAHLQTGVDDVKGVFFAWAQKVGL

Turning to `CCn1nnc2c(N3CCOCC3)nc(-c3ccc(NC(=O)Nc4ccc(C(=O)N5CCN(C)CC5)cc4)cc3)nc21`, the activity in assay [1] was -6.26%; in [3] it was -65.9%; in assay [4] it was -1.56%. In assay [2], the activity change, negative = inhibition was determined as 0%. Also, the Potency result in assay [5], in assay [6], in assay [7], in assay [8], in assay [9] and in assay [10] was “inactive” in each case. The Potency in assay [11] was 7.4 nM (active); in assay [12] it was 13.2 nM (active); in assay [13], 469 nM (active); in assay [14], 52.6 nM (active); in assay [15], 66.2 nM (active); in assay [16], 37.2 nM (active).
On to `COC(=O)Nc1nc2ccc(C(=O)c3ccc(F)cc3)cc2[nH]1`, for which the Potency entry in assay [5], in assay [6], in [7], in assay [8], in assay [9] and in assay [10] was “inactive” throughout. The Potency in assay [11] is 264 nM (active); in assay [12] it was 418 nM (active); in assay [14] it was 296 nM (active); in [15], 418 nM (active); in assay [16], 332 nM (active).
For `O=c1c2ccccc2nc2n1CCc1c-2[nH]c2ccccc12`, the outcome in [17] is “inactive”. Moreover, the Potency result in assay [5], in [6], in assay [8], in assay [9], in [10] and in assay [11] was “inactive” in each case. In addition, the Potency entry in [14] and in [16] was “inactive” throughout.
Consider `Cc1[nH]nc2ccc(-c3cncc(OC[C@@H](N)Cc4ccccc4)c3)cc12`, for which the Potency result in assay [5], in [6], in assay [7], in assay [8], in assay [9] and in assay [10] was “inactive” each time. In addition, the Potency was 4180 nM (active) in assay [11]; 526 nM (active) in [12]; 1870 nM (active) in [13]; 935 nM (active) in [14]; 4690 nM (active) in assay [15]; 2090 nM (active) in assay [16]. Besides, the Potency in assay [18] is 2090 nM (active).
With `COc1cccc2c(NCc3ccccc3)nc(-n3c(N)nc4ccccc43)nc12`, the Potency in assay [19] is 7080 nM (active); in assay [11], 6620 nM (active); in assay [12], 2960 nM (active); in [14], 1050 nM (active); in assay [15] it was 7430 nM (active); in assay [16], 4690 nM (active). For the same compound, the Potency entry in [5], in assay [6], in assay [7] and in assay [10] was “inactive” throughout.
As to `COc1c(OCCCN2CCOCC2)ccc2c3n(c(=NC(=O)c4cnc(N)nc4)nc12)CCN3`, the activity, negative = inhibition is -31.4% [at 9.52 µM] (inactive) and 3.3% [at 9.52 µM] (inactive) in assay [5]; 0.183% [at 11.6 µM] (inactive) in [9]. For the same compound, the values for the outcome in [5] and in assay [6] were “inactive [at 9.52 µM]” and “inactive [at 9.73 µM]”, respectively. Further, the activity change, negative = inhibition in assay [6] is -4.71% [at 9.73 µM] (inactive) and -19.4% [at 9.73 µM] (inactive); in assay [7] it was -4.27% [at 11.6 µM] (inactive). In addition, the activity change, negative = thiol reactive in assay [8] is 32.5% [at 11.5 µM] (inactive). In addition, the redox activity (% of DA3003) in assay [10] is -6.72% [at 11.5 µM] (inactive). For the same compound, the Potency in assay [11] was 2880 nM (active); in assay [12] it was 182 nM (active); in assay [14] it was 512 nM (active); in [15], 28.8 nM (active); in assay [16], 14.4 nM (active); in [18], 102 nM (active).
Consider `CC(C)(C)OC(=O)Nc1ccc(-c2cc(C(=O)NCCCCCCC(=O)NO)no2)cc1`, for which the Potency result in assay [19], in assay [5] and in assay [6] was “inactive” in each case. In addition, the Potency in assay [11] is 1320 nM (active); in assay [12], 833 nM (active); in [13] it was 3720 nM (active); in [14] it was 590 nM (active); in [15], 743 nM (active); in assay [16], 935 nM (active). For the same compound, the Potency in assay [18] was 2350 nM (active).
Take `O=C(CCCCCCC(=O)Nc1ccc([C@H]2O[C@@H](CSc3nc(-c4ccccc4)c(-c4ccccc4)o3)C[C@@H](c3ccc(CO)cc3)O2)cc1)NO`: the Potency result in assay [5], in assay [7], in assay [8], in assay [9], in assay [10] and in assay [16] was “inactive” throughout. Besides, in assay [18], the Potency result was “inactive”. Further, in [6], the activity change, negative = inhibition is -22.8% [at 9.73 µM] (inactive). The Potency in [11] is 11800 nM (active); in assay [12] it was 11800 nM (active); in assay [13] it was 13200 nM (active); in assay [15] it was 10500 nM (active).

These data come from PubChem BioAssay (NCATS).
